The values below come from PubChem BioAssay (NCI).

Among the test systems are K-562 leukemia; MALME-3M melanoma; MDA-MB-231 breast; RXF 393 renal; SF-268 CNS; SF-295 CNS; SF-539 CNS; UACC-257 melanoma; M14 melanoma; HCT-15 colon; HT29 colon; SNB-19 CNS; U251 CNS; PC-3 prostate; SK-MEL-5 melanoma; UACC-62 melanoma; LOX IMVI melanoma; SK-MEL-28 melanoma; SK-MEL-2 melanoma; SNB-75 CNS.
Common to all, as to assay: NCI-60 one-dose screen, 48 h (100 = growth as untreated, 0 = no growth, -100 = all killed)
Settings in all cases: 10 µM unless noted

SMILES strings stand for the structures. Compounds without any hit were thinned out: in the full panel of roughly 83,000, 20% have a hit.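 Method: cells in 96-well plates; compound added at one concentration; 48 h incubation; percent growth measured; values under 10 scored active.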 A number with no mark means an inactive call. The source made the active and inactive calls.

For the compound `COc1ccccc1/C=C/C=N/NC1=NC2C(S1)N(C)C(=O)N2C` (stereo unspecified), the growth in the assay with K-562 leukemia was 9.44% (active); in the assay with MALME-3M melanoma it was 43.8%; in the assay with MDA-MB-231 breast, 40%; in the assay on RXF 393 renal it was -20.8% (active); in the assay with SF-268 CNS, 52%; in the assay on SF-295 CNS, 16.2%. Further, the growth in the assay with SF-539 CNS was 5.56% (active); in the assay with UACC-257 melanoma, 78.8%; in the assay with M14 melanoma, 19%; with HCT-15 colon, 30.4%; in the assay on HT29 colon it was 6.54% (active); in the assay on SNB-19 CNS it was 29.1%. Also, the growth with U251 CNS was 25.1%; with PC-3 prostate, 30.2%; in the assay on SK-MEL-5 melanoma, 33.8%; with UACC-62 melanoma, 46.7%; with LOX IMVI melanoma it was 35.3%; in the assay on SK-MEL-28 melanoma, 56%. The growth with SK-MEL-2 melanoma was 23.9%.

Consider `O=C(N/N=C/c1ccc([N+](=O)[O-])o1)c1[nH]c2ccc(Br)cc2c1-c1ccccc1`, for which the growth was 3.51% (active) in the assay with K-562 leukemia; 23% in the assay with MALME-3M melanoma; -2.79% (active) with MDA-MB-231 breast; 50.1% with RXF 393 renal; 24.8% in the assay with SF-268 CNS; 21.3% in the assay with SF-295 CNS. The growth is 4.34% (active) in the assay with SF-539 CNS; 37.5% in the assay on UACC-257 melanoma; -35.4% (active) with M14 melanoma; 9.3% (active) with HCT-15 colon; 9.21% (active) in the assay with HT29 colon; 22% with SNB-19 CNS. In addition, the growth in the assay with PC-3 prostate was 16.2%; in the assay on SK-MEL-5 melanoma, -84% (active); in the assay on UACC-62 melanoma, 6.4% (active); with SK-MEL-28 melanoma it was 55.9%; in the assay on SK-MEL-2 melanoma, -12.4% (active).

`NS(=O)(=O)c1cccc(Nc2nc(SCC(=O)c3ccc(Cl)cc3)nc3ccccc23)c1`: the growth with K-562 leukemia is 68.2%; with MALME-3M melanoma, 66.4%; in the assay on MDA-MB-231 breast it was 56%; in the assay with RXF 393 renal, 72.2%; in the assay on SF-268 CNS, 41.8%; in the assay on SF-295 CNS, 71.8%. Also, the growth in the assay with SF-539 CNS was 50.9%; in the assay on UACC-257 melanoma, 95%; in the assay with M14 melanoma it was 99.3%; in the assay with HCT-15 colon it was 88.8%; in the assay with HT29 colon, 88.4%; in the assay with SNB-19 CNS, 69.6%. Also, the growth was 46.4% in the assay with U251 CNS; 57.2% in the assay on PC-3 prostate; 73.5% with SK-MEL-5 melanoma; 62.6% in the assay on UACC-62 melanoma; 28.7% with LOX IMVI melanoma; 89% in the assay on SK-MEL-28 melanoma. The growth in the assay with SK-MEL-2 melanoma is 77.3%.

As for `CC(C)(O)c1cncc(-c2ccc3ncnc(N4CCc5cc(F)c(Cl)cc54)c3c2)c1`, the growth in the assay on K-562 leukemia is 33.6%; with MALME-3M melanoma, 16.1%; in the assay on MDA-MB-231 breast, 30.3%; with RXF 393 renal it was -17% (active); in the assay on SF-268 CNS it was 26.1%; with SF-295 CNS, 7.56% (active). Moreover, the growth with SF-539 CNS is 4.86% (active); in the assay with UACC-257 melanoma, 42.8%; in the assay on HCT-15 colon it was 14.1%; in the assay with HT29 colon, 20.8%; in the assay with SNB-75 CNS, -20% (active); in the assay on SNB-19 CNS, 25.2%. In addition, the growth with U251 CNS was 42.6%; in the assay on PC-3 prostate, 18.7%; with UACC-62 melanoma, 5.48% (active); in the assay on SK-MEL-28 melanoma, 24.8%; with SK-MEL-2 melanoma, -1.1% (active).

On to `NC(=O)c1cc(-c2ccc3ncnc(N4CCc5cc(F)c(Cl)cc54)c3c2)cnc1N`, for which the growth in the assay on K-562 leukemia was 35.2%; with MALME-3M melanoma, 25.1%; in the assay with MDA-MB-231 breast, 34.5%; in the assay with RXF 393 renal, -17.5% (active); in the assay with SF-268 CNS, 27.6%; with SF-295 CNS, 25.3%. In addition, the growth is -23.4% (active) with SF-539 CNS; 54.8% with UACC-257 melanoma; 25.8% in the assay on HCT-15 colon; 21% in the assay with HT29 colon; 39.5% with SNB-19 CNS; 40.8% in the assay with U251 CNS. The growth in the assay with PC-3 prostate is 25%; in the assay with SK-MEL-5 melanoma, 52.1%; in the assay with UACC-62 melanoma, 26%; in the assay on SK-MEL-2 melanoma, -51.5% (active).

Consider `Cc1ccc2ccc3ccc(C)nc3c2n1.Cc1ccc2ccc3ccc(C)nc3c2n1.Oc1c(Cl)cc(Cl)c2ccc(CN3CCCCC3)nc12.[Ru]`, for which the growth in the assay with MALME-3M melanoma is -85.1% (active); in the assay with MDA-MB-231 breast it was -84% (active); in the assay with RXF 393 renal, -84.1% (active); in the assay with SF-268 CNS, -54.8% (active); in the assay with SF-295 CNS it was -84.2% (active); in the assay with SF-539 CNS, -88.2% (active). In addition, the growth was -69.4% (active) in the assay with UACC-257 melanoma; -94.1% (active) in the assay on M14 melanoma; -81.3% (active) with HCT-15 colon; -61.7% (active) in the assay with HT29 colon; -71% (active) in the assay on SNB-75 CNS; -86.4% (active) in the assay on SNB-19 CNS. Besides, the growth in the assay with U251 CNS is -54.5% (active); in the assay on PC-3 prostate it was -82.6% (active); with UACC-62 melanoma, -74% (active); with SK-MEL-28 melanoma it was -89.9% (active); in the assay on SK-MEL-2 melanoma, -83.1% (active).

Regarding `Clc1ccc2c(NCCCN3CCOCC3)c3oc4ccc(Cl)cc4c3nc2c1`, the growth in the assay with K-562 leukemia is 2.23% (active); with MALME-3M melanoma, 89.3%; in the assay on MDA-MB-231 breast, 50.3%; in the assay with RXF 393 renal, 22.2%; in the assay on SF-268 CNS it was 68.5%; in the assay on SF-295 CNS, 35%. Moreover, the growth was 41.7% in the assay on SF-539 CNS; 102% in the assay on UACC-257 melanoma; 4.4% (active) with HCT-15 colon; 33.5% in the assay with HT29 colon; 79.6% in the assay on SNB-75 CNS; 69.6% in the assay on SNB-19 CNS. Further, the growth in the assay on PC-3 prostate was 60.8%; in the assay on SK-MEL-5 melanoma, 74.2%; in the assay with UACC-62 melanoma it was 98.7%; in the assay with LOX IMVI melanoma, -82.8% (active); in the assay with SK-MEL-28 melanoma, 80.4%; with SK-MEL-2 melanoma it was 122%.

Turning to `COc1ccc(NC(=O)c2sc3nc(-c4cnccn4)cc(-c4cccs4)c3c2N)cc1`, the growth with K-562 leukemia is 54.5%; with MALME-3M melanoma, 86.5%; with MDA-MB-231 breast, 79.7%; with RXF 393 renal it was 31.7%; in the assay with SF-268 CNS, 81%; in the assay on SF-295 CNS it was 84%. Besides, the growth in the assay with SF-539 CNS is -14.2% (active); in the assay on UACC-257 melanoma, 85.1%; in the assay with HCT-15 colon it was 66.5%; with HT29 colon it was 20.8%; in the assay with SNB-75 CNS it was 67.1%; in the assay with SNB-19 CNS, 93.6%. Further, the growth in the assay on U251 CNS was 55.5%; in the assay on PC-3 prostate, 82.7%; in the assay with SK-MEL-5 melanoma it was 59.4%; in the assay with UACC-62 melanoma it was 32.7%; in the assay on SK-MEL-28 melanoma it was 84.3%; in the assay with SK-MEL-2 melanoma, 86.6%.

In the case of `O=[N+]([O-])c1ccc(O)c2ncccc12`, the growth is 12.6% with K-562 leukemia; 38% with MALME-3M melanoma; 31.9% in the assay with MDA-MB-231 breast; 41.6% in the assay on RXF 393 renal; 37.2% in the assay on SF-268 CNS; 23.1% in the assay with SF-295 CNS. Further, the growth in the assay with SF-539 CNS is 23.2%; in the assay with UACC-257 melanoma, 16.5%; in the assay on HCT-15 colon it was 21.3%; in the assay with HT29 colon it was 20%; in the assay with SNB-19 CNS, 23.8%; in the assay on U251 CNS, 17.2%. Also, the growth is 31.3% in the assay on PC-3 prostate; 15.3% in the assay on SK-MEL-5 melanoma; 10.5% with UACC-62 melanoma; 25.2% with LOX IMVI melanoma; 29.1% in the assay with SK-MEL-28 melanoma; 78.3% with SK-MEL-2 melanoma.

Consider `CCOC(=O)c1c(Nc2ccccc2)nn2c(N)c(C#N)c(-c3ccc(OC)cc3)nc12`, for which the growth was 61.1% in the assay with MALME-3M melanoma; 78.1% with MDA-MB-231 breast; 46% with RXF 393 renal; 61.9% in the assay with SF-268 CNS; 42.8% in the assay with SF-295 CNS; 52.1% in the assay with SF-539 CNS. Further, the growth was 95.4% with UACC-257 melanoma; 78.6% in the assay with M14 melanoma; 84.6% with HCT-15 colon; 76.7% in the assay on HT29 colon; -15.3% (active) in the assay on SNB-75 CNS; 76.5% with SNB-19 CNS. For the same compound, the growth was 71.3% in the assay with U251 CNS; 66.1% in the assay with PC-3 prostate; 87.4% with SK-MEL-5 melanoma; 80.4% with UACC-62 melanoma; 71% with LOX IMVI melanoma; 78.4% in the assay on SK-MEL-28 melanoma. Besides, the growth in the assay with SK-MEL-2 melanoma was 89.2%.

Consider `COc1ccc(C(=O)/C=C/c2ccc(Oc3nc(NCCO)nc(N4CCOCC4)n3)c(OC)c2)cc1`, for which the growth is 6.9% (active) with K-562 leukemia; 84.7% with MALME-3M melanoma; 85.3% with MDA-MB-231 breast; 108% in the assay on RXF 393 renal; 85.5% with SF-268 CNS; 104% in the assay with SF-295 CNS. Also, the growth is 82.5% with SF-539 CNS; 89.9% with UACC-257 melanoma; 36.2% in the assay on HCT-15 colon; 35% in the assay on HT29 colon; 89.6% in the assay on SNB-75 CNS; 69.3% with SNB-19 CNS. In addition, the growth with U251 CNS is 43.1%; in the assay on PC-3 prostate it was 80%; in the assay with SK-MEL-5 melanoma, 95.2%; with UACC-62 melanoma, 70.3%; with SK-MEL-28 melanoma it was 97.3%; in the assay on SK-MEL-2 melanoma it was 101%.
